# Screens: PubChem BioAssay, several laboratories
# HSF1 inh – HSF1 inhibitors in luciferase reporter cells, primary screen, cell-based, NIH3T3, luminescence; NIH3T3-HGL HSE-luciferase, MG132-induced, luminescence 8 h; active compounds read low; activity change, negative = inhibition, % at 7.5 µM (by protocol); 300,000 compounds, 0.77% hits; AID 2098, 2009;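 active means more than half of replicate wells show activity change below -50%, luminescence cut by over half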;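 further: luciferase reports HSF-1 transcriptional activity via heat shock element; 0% = median of DMSO wells and -100% = zero luminescence signal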
# HSP90 inh – HSP90 inhibitors, primary screen, cell lysate, luminescence; 290,000 compounds, 0.91% hits; inhibition, % at 5.6 µM; AID 1789, 2009; Rabbit reticulocyte lysate, luciferase refolding luminescence, 3 h;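 active means inhibition above the screen-wide mean plus 3 SD, computed separately per campaign, cut at about 16% in these data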;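 further: 0% = DMSO wells and 100% = 60 µM geldanamycin wells; inhibitors lower the luminescence because luciferase stays unfolded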
# GAA850 FXN act – FXN promoter activators, primary screen, cell-based, luciferase luminescence, HEK293 lucGAA850; HEK293 lucGAA850 FXN promoter luciferase reporter, 24 h; percent of 10 µM SAHA response; activation, % at 6 µM; 360,000 compounds, 0.56% hits; AID 540364, 2011;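 active means activation above the average of all compounds screened plus 3 SD, cutoff fixed separately per campaign, cut at about 7.5% in these data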;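 further: 0% = DMSO wells and 100% = 10 µM SAHA wells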
# AHR activator – AHR activators, primary screen, cell-based, luminescence, luciferase reporter, human | AHR-responsive luciferase reporter cells | activation, % at 5 µM | 320,000 compounds, 2.5% hits | AID 2796, 2010; in the data active means activation above about 47%;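 further: 0% = vehicle wells and 100% = reference agonist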
# Target sequence (P35869 whole entry, looked up): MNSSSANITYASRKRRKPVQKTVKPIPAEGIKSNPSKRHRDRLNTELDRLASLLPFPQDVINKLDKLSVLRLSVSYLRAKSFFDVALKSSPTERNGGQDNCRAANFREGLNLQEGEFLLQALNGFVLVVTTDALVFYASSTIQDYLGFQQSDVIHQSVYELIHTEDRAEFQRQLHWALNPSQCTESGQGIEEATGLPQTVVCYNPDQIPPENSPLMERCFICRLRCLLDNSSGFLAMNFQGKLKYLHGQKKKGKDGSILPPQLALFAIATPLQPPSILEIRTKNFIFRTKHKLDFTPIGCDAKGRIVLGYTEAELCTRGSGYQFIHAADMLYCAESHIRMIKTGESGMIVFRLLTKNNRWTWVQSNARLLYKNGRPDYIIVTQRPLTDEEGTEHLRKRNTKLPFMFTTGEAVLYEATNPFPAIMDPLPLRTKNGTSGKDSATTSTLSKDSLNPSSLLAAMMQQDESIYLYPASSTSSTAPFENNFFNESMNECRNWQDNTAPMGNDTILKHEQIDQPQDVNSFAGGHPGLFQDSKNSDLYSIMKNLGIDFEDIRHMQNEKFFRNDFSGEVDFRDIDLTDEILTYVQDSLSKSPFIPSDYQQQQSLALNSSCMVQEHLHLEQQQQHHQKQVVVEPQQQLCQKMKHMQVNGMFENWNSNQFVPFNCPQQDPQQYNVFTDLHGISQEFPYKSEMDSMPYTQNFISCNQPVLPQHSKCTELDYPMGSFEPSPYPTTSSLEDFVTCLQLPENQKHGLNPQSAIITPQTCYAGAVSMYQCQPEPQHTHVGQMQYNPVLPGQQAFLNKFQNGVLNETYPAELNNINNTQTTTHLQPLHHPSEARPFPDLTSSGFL
# NR0B1 inh – DAX1 (NR0B1) inhibitors, primary screen, cell-based, HEK293, Gal4-DAX1, luciferase luminescence. HEK293 Gal4-DAX1 luciferase reporter. inhibition, % at 6.75 µM. 340,000 compounds, 0.99% hits;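 active means inhibition above the mean over all tested compounds plus 3 SD, cut at about 4.2% in these data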;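 further: 0% = DAX1-transfected cells with DMSO and 100% = empty-vector control cells with DMSO; inhibition shows as a rise in luminescence from relieved DAX1 repression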
# HSF1 activator – HSF-1 activators, primary screen, NIH3T3-HGL cells, MG132 stress, luminescence, single point; NIH3T3-HGL HSF-1 luciferase reporter, 8 h; 100% = twice DMSO control signal; activation, % at 9 µM; 300,000 compounds, 1.7% hits; AID 504408, 2011;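 active means mean replicate activation of at least 50% with a set share of replicates each reaching 50%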;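 further: 0% = median of the neutral control wells and 100% = twice that signal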
# HSP90 confirm – HSP90 inhibitors, confirmation, cell lysate, luminescence | shares compounds with HSP90 inh | rabbit reticulocyte lysate, luciferase refolding luminescence, 3 h | inhibition, % at 5.9 µM | 2,300 compounds, 64% hits | AID 1846, 2009; in the data active means inhibition above about 18%;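 further: 0% = vehicle wells and 100% = reference inhibitor wells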
# FLuc counter – firefly luciferase inhibitors, HSP90 counter-screen, confirmation, artefact control for HSP90 inhibitor project, biochemical, luminescence, triplicate. shares compounds with HSP90 inh. purified native firefly luciferase. inhibition, % at 5.9 µM. 2,300 compounds, 48% hits;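 active means inhibition above the mean inhibition of all tested sample wells plus 3 SD, cut at about 10% in these data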;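 further: 0% = DMSO with luciferase and 100% = wells lacking luciferase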
# An asterisk follows results filed as active; ? = inconclusive; . = not tested or not shown. Most compounds without a hit are left out; they make up all but 5.9% or so of the library.
SMILES,HSF1 inh,HSP90 inh,GAA850 FXN act,AHR activator,NR0B1 inh,HSF1 activator,HSP90 confirm,FLuc counter
COc1ccc(-c2noc(CCC(=O)Nc3cccnc3)n2)cc1,-9.7,2.7,-3.5,-1.1,-2.4,-21.4,.,.
Cc1cc(C(=O)N/N=C/c2ccc3ccccc3c2)n[nH]1,.,35.5*,0.4,.,-0.9,.,-9.6,-26.8
O=[N+]([O-])c1cccc(-c2cc(-c3cc(Br)ccc3O)[nH]n2)c1,-5.7,0.5,2.5,9.5,-1.3,7.5,.,.
Cc1ccc2[nH]c(=O)c(COC(=O)C3CCCCC3)cc2c1,-8.1,43.8*,1.4,-1.6,0.7,-9.6,-0.6,-16.1
CC(=O)Oc1ccc(/C=C/c2nc3ccccc3c(=O)o2)cc1,1.2,27.6*,1.0,10.7,-6.2,5.2,31.7*,-13.4
COc1ccc(-c2cc3nnc(-c4ccccc4)nc3s2)cc1,-46.7,21.3*,2.2,3.1,2.3,-59.4,44.5*,43.5*
O=C(O)c1cccc(N/N=C/c2ccc(OC(F)(F)F)cc2)c1,-56.0*,47.2*,6.5,1.9,-3.9,-58.6,75.7*,75.6*
COc1ccc(NC(=O)c2ccc3c(c2)OCO3)cc1,11.6,18.7*,2.2,2.8,1.8,28.3,26.7*,13.9*
COC(=O)c1ccccc1NC(=O)c1ccccc1N(C)S(=O)(=O)c1ccccc1,-5.1,-1.2,3.1,4.1,-2.4,0.8,.,.
Nc1c(C(=O)Nc2cccc(C(=O)O)c2)sc2nc3c(cc12)CCCC3,-2.8,91.4*,-0.4,-7.5,-3.8,-3.6,97.1*,89.7*
COc1cccc(CNc2nc3cc(-c4ccc(OC)cc4C)sc3c(=O)n2C)c1,.,.,-0.3,.,.,.,.,.
CN1CCN(c2ccc(NC(=O)N3CCc4ccccc43)cc2)CC1,-85.2*,71.8*,-7.8,-4.1,-3.5,-86.0,70.5*,61.1*
Cc1nnc(N/N=C/c2cccc(C(F)(F)F)c2)n1N,24.2,-2.9,-1.7,32.0,-1.1,32.1,.,.
Cc1cc(C)n(C(=O)c2c([N+](=O)[O-])cnn2C)n1,-4.9,72.0*,0.4,-0.8,1.3,5.3,-4.3,-9.6
COc1ccc(-c2cc(C(=O)N3CCOCC3)no2)cc1,-4.0,37.0*,-2.2,-2.0,-0.9,10.4,50.0*,32.3*
Cc1cccc(N(C)C(=O)CN(C)S(=O)(=O)c2ccc3c(c2)c(=O)n(C)c(=O)n3C)c1,-4.2,0.3,0.4,0.6,-0.6,-9.5,.,.
COc1ccc(-c2csc(N3C(=O)CNC3=S)n2)cc1,7.5,-0.5,5.6,3.2,-1.8,28.7,.,.
O=C(C1CCC1)N1CCc2cc(S(=O)(=O)N3CCCCC3)ccc21,-0.6,-1.2,-1.3,-1.8,1.2,-19.3,.,.
Cc1cccc(/C=N/Nc2ccc3ccccc3n2)c1,1.7,65.7*,-10.4,24.4,-7.0,-0.2,84.6*,84.3*
O=C(Nc1nc2cc3c(cc2s1)OCCO3)c1cccs1,-19.5,39.0*,-2.9,-6.2,-5.2,-10.8,62.5*,59.5*
CC/C(=N\Nc1nncc2ccccc12)c1ccc(F)cc1,24.0,17.1*,3.1,-11.5,-0.5,17.7,-5.0,-25.0
COc1cc2cc(CN(C(=O)NC3CCCCC3)C3CCCC3)c(=O)[nH]c2cc1OC,-43.6,22.1*,-2.5,1.3,0.1,-53.7,-4.3,-7.5
CC(=O)N(C)c1ccc(N=Nc2c(C)[nH]n(C(N)=S)c2=O)cc1,16.2,20.4*,2.3,6.2,4.0,53.3*,9.3,-14.9
Cc1[nH]c2ccccc2c1C(=O)C(C)OC(=O)C1CCC1 (stereo not given),5.1,.,1.0,3.5,0.3,18.6,.,.
Cc1cc(C(=O)CSc2nc3ccccc3[nH]2)c(C)n1CC1CCCO1 (stereo not given),-53.9*,48.6*,-14.4,-14.6,-5.5,-61.1,66.5*,67.0*
SMILES,HSF1 inh,HSP90 inh,GAA850 FXN act,AHR activator,NR0B1 inh,HSF1 activator,HSP90 confirm,FLuc counter
Cc1ccc(NC(=O)CN(C)C(=O)COC(=O)CNS(=O)(=O)c2ccc(Br)cc2Cl)cc1,4.4,-1.3,0.2,2.0,0.4,5.8,.,.
Cc1ccc(NC(=O)N2CCCc3ccccc32)cc1,5.5,0.2,2.5,4.6,0.8,39.6,.,.
O=C(N/N=C/c1ccccc1[N+](=O)[O-])c1ccc2c(c1)OCCO2,13.8,22.0*,0.9,26.5,-5.5,25.8,58.4*,35.7*
c1ccc(-c2nnc(-c3ccccn3)s2)nc1,20.2,35.0*,1.2,65.0*,-3.0,.,64.2*,44.3*
COc1ccc(C(CNC(=O)c2ccc(C)c(S(=O)(=O)N3CCOCC3)c2)N2CCCC2)cc1 (stereo not given),.,.,-3.6,.,0.7,.,.,.
NNC(=O)CSc1cccc2cccnc12,-6.0,-4.1,1.2,16.8,0.0,-4.7,.,.
O=C(CCNS(=O)(=O)c1ccc2[nH]c(=O)oc2c1)Nc1cccc(Br)c1,-4.4,-2.8,-1.2,3.9,0.9,-1.3,.,.
Fc1cccc(Cc2noc(CN3CCCN(C4Cc5ccccc5C4)CC3)n2)c1,-4.4,0.0,-0.1,-0.1,0.0,-6.4,.,.
CCOc1ccc(C(=O)OCC(=O)NCc2ccco2)cc1OCC,6.1,31.1*,1.4,0.7,0.7,-2.4,-1.7,-6.8
Cc1cccc2c3nc4ccccc4nc3n(CCCN3C(=O)c4ccccc4C3=O)c12,4.6,24.9*,2.8,.,1.0,12.4,5.8,-5.0
CSc1ccc(/C=N/Nc2cccc(C(=O)O)c2)cc1,.,25.3*,9.1*,.,-3.2,.,86.4*,83.6*
Cc1cc(C)cc(NC(=O)c2ccc([N+](=O)[O-])o2)c1,40.5,8.3,-0.5,.,.,?,.,.
CCOC(=O)c1oc2ccccc2c1NC(=O)C(C)(C)C,-12.2,5.3,1.4,3.6,0.4,-16.7,.,.
Cc1ccc(C(C)NC(=O)Cc2cccs2)c(C)c1 (stereo not given),-2.9,29.8*,1.3,-1.0,0.2,-15.9,-9.7,-11.0
C[C@@H]1CCCCO[C@H](CN(C)Cc2ccc3c(c2)OCO3)[C@@H](C)CN([C@H](C)CO)C(=O)c2cc(NC(=O)c3ccccc3)ccc2O1,.,.,-4.1,.,1.2,.,.,.
Cc1cc2ncc(-c3cccs3)nc2cc1C,1.6,34.8*,1.6,.,-1.0,10.8,61.3*,58.8*
